Laboratory results: PubChem BioAssay AID1240 (Sanford-Burnham Center for Chemical Genomics, 2008)
Hit rate of the full screen: of about 50,000 compounds, about 800 (1.6%) showed an effect of 50% or more. The full list was thinned out, with strong results kept by preference.

molecular target: Bcl-2-like protein 10 (Homo sapiens) (UniProt Q9HD36); experiment: Phenotype converters, Bcl-B/TR3 peptide binding displacement, primary biochemical FP (AID 1240); conditions: GST-Bcl-B / FITC-TR3 peptide fluorescence polarization; stronger effect = higher value; compound at 3.75 mg/L;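 note: 0% = Bcl-B with tracer peptide and DMSO and 100% = tracer peptide lacking Bcl-B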
Sequence (Q9HD36 whole entry, looked up): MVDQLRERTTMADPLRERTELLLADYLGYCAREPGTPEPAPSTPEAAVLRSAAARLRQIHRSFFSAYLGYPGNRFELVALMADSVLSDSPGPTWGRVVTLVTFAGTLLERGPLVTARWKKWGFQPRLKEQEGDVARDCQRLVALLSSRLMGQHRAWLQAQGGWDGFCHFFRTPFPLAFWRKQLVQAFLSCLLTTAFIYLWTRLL

Compared with `CCc1cc(=O)oc2cc(OC(C)=O)ccc12`, `CCOc1ccc(NC(=O)c2cc3cc(OC)ccc3oc2=O)cc1` is higher in displacement: 12.3% for the first, 13.8% for the second.

Going from `O=C(N(c1cccc2ccccc12)C1C=CS(=O)(=O)C1)C(F)(F)F` (stereo not given) to `CCOC(=O)c1ccccc1N(C(=O)C(F)(F)F)C1C=CS(=O)(=O)C1` (stereo not given), the displacement falls from 66% to -3.1%.

Going from `O=C(N(c1cccc(C(F)(F)F)c1)C1C=CS(=O)(=O)C1)C(F)(F)F` (stereo not given) to `FC(F)(F)c1cccc(NC(=S)NCc2ccc3c(c2)OCO3)c1`, the displacement falls from 14.6% to -6.8%.

Going from `CC(Oc1ccccc1)C(=O)N1CCC(Cc2ccccc2)CC1` (stereo not given) to `O=C(NC1CCN(Cc2ccccc2)CC1)c1ccc(F)cc1`, the displacement falls from 3.1% to 2.6%.

Compared with `C=CCN1C(=O)/C(=C\c2ccc3c(c2)OCO3)C(=O)NC1=S`, `Cc1ccsc1/C=C(\C#N)c1nc(-c2ccc3c(c2)OCO3)cs1` is lower in displacement: 4.4% for the first, -27% for the second.

First: COc1c(Cl)cc(C(=O)Nc2c(C)cccc2C)cc1Cl
Second: COc1ccc(C)cc1NC(=O)COc1ccc(Cl)cc1C
The displacement of the first is higher: 6.7% for the first, -5.2% for the second.

Compared with `COc1ccc(Br)cc1C1C(C(=O)OCCOC(C)C)=C(C)NC2=C1C(=O)CCC2` (stereo not given), `CC1=C(C(=O)OCCc2ccccc2)C(c2ccccc2OCc2ccccc2)C2=C(CCCC2=O)N1` (stereo not given) is lower in displacement: -2.6% for the first, -6% for the second.

Going from `Cc1ccc(NC(=O)CN(c2ccc(C(C)C)cc2)S(=O)(=O)c2ccccc2)c(C)c1` to `Cc1ccc(N(CC(=O)NCCc2ccccc2)S(C)(=O)=O)cc1Cl`, the displacement rises from 5.6% to 19.2%.

Compared with `COc1cc(C2OCC3(CO)C(C)C=C(C)C2C3C)ccc1O` (stereo not given), `COc1ccc(N)cc1-n1c(C)ccc1C` is higher in displacement: 16.4% for the first, 42.5% for the second.

Going from `O=C1c2cccc3c(N4CCCCC4)ccc(c23)C(=O)N1c1ccc(Cl)cc1` to `O=C1c2cccc3c(N4CCNCC4)ccc(c23)C(=O)N1c1ccc(Cl)cc1`, the displacement rises from 5.7% to 101%.

Going from `Cc1cccc(N2C(=O)c3cccc4c(N5CCCCC5)ccc(c34)C2=O)c1` to `Cc1cccc(N2C(=O)c3cccc4c(N5CCOCC5)ccc(c34)C2=O)c1`, the displacement rises from 15.5% to 154%.

First: Cc1cccc(N2C(=O)c3ccc(-c4ccc5c(c4)C(=O)N(c4cccc(C)c4)C5=O)cc3C2=O)c1
Second: O=C1c2ccc(Oc3ccc4c(c3)C(=O)N(Cc3cccnc3)C4=O)cc2C(=O)N1Cc1cccnc1
The displacement of the first is higher: 6.7% for the first, -7% for the second.

Compared with `COc1ccc(N2C(=O)c3cccc4c(N5CCNCC5)ccc(c34)C2=O)cc1`, `O=C(O)c1cccc(NC2=C(Cl)C(=O)N(c3ccc(Cl)cc3)C2=O)c1` is lower in displacement: 37.2% for the first, 32% for the second.

First: CC(=O)Oc1ccc(-c2cccc(C(=O)NC(CO)C(O)c3ccc([N+](=O)[O-])cc3)c2)cc1 (stereo not given)
Second: Cc1ccc(C(=O)Nc2ccccc2C(=O)NC(Cc2c[nH]c3ccccc23)C(=O)O)cc1 (stereo not given)
The displacement of the first is higher: 10.4% for the first, 7.1% for the second.

Compared with `COC(=O)c1ccc(-n2ncnc2-c2ccc(Br)cc2)cc1`, `COc1ccccc1OCCNC(=O)c1ccc(Br)cc1` is lower in displacement: -5.4% for the first, -19.3% for the second.

Compared with `CCC(=O)NC(Nc1ccc(OC)cc1)(C(F)(F)F)C(F)(F)F`, `CCOc1ccc(Nc2cc(=O)n(C)c(=O)n2C)cc1` is lower in displacement: -2.7% for the first, -4.6% for the second.

First: Cc1oc2c(CN3CC4(C)CC3CC(C)(C)C4)c(O)ccc2c(=O)c1-c1nc2ccccc2s1 (stereo not given)
Second: Cc1csc(-c2cc3ccc(O)c(CN4CC5(C)CC4CC(C)(C)C5)c3oc2=O)n1 (stereo not given)
The displacement of the first is lower: 11.2% for the first, 138% for the second.

Compared with `Cc1csc(-c2cc3ccc(OCc4c(F)c(F)c(F)c(F)c4F)cc3oc2=O)n1`, `Cc1ccsc1/C=C(\C#N)c1nc(-c2cc3cc(Br)ccc3oc2=O)cs1` is lower in displacement: 6.9% for the first, -10.8% for the second.

Going from `O=C(O)CCC(=O)Nc1ccc(CC(=O)O)cc1` to `COc1ccc(CSCC(=O)O)cc1C(=O)O`, the displacement falls from 21.4% to -8.5%.

First: CCOC(=O)c1c(NC(=O)C2CCCO2)sc(C(=O)N(CC)CC)c1C (stereo not given)
Second: COc1ccc(C(=O)NNC(=O)c2cccc(C)c2)c(OC)c1
The displacement of the first is lower: -4% for the first, 3.3% for the second.

Going from `CCN(CC)c1ccc(/C=C(\C#N)c2nn(CCO)c(N)c2C#N)cc1` to `N#C/C(=C\c1ccc(F)cc1)c1nn(CCO)c(N)c1C#N`, the displacement falls from 68.2% to -45.5%.

First: N#C/C(=C\c1ccc(Cl)cc1)c1nn(CCO)c(N)c1C#N
Second: Cc1ccsc1/C=C(/C#N)c1nc(-c2ccc(Cl)cc2)cs1
The displacement of the first is lower: 11.2% for the first, 81.1% for the second.

Compared with `COc1cc(OC)cc(C(=O)O/N=C(\c2ccncc2)c2ccc([N+](=O)[O-])cc2)c1`, `COc1cc2c(cc1NS(=O)(=O)c1ccc([N+](=O)[O-])cc1)oc1ccccc12` is lower in displacement: 10.5% for the first, -2.9% for the second.

Compared with `O=C(O)CCCN1C(=O)/C(=C\c2ccc(-c3ccc(Br)cc3)o2)SC1=S`, `O=C(O)CCN1C(=O)/C(=C/c2ccc(-c3ccc([N+](=O)[O-])cc3)o2)SC1=S` is higher in displacement: -65.6% for the first, -59.7% for the second.

First: O=C1/C(=C\c2ccc(-c3cccc([N+](=O)[O-])c3)o2)SC(=S)N1CCc1ccccc1
Second: O=C1/C(=C/c2ccc(-c3ccc([N+](=O)[O-])cc3)o2)SC(=S)N1Cc1ccccc1
The displacement of the first is higher: 114% for the first, 9.4% for the second.

First: O=C1/C(=C/c2ccc(-c3cccc([N+](=O)[O-])c3)o2)SC(=S)N1Cc1ccco1
Second: O=C(O)CCCN1C(=O)/C(=C\c2ccc(-c3cccc([N+](=O)[O-])c3)o2)SC1=S
The displacement of the first is lower: 9.9% for the first, 59% for the second.

Going from `O=C1NC(=S)S/C1=C/c1cn(CCOc2ccc(Br)cc2)c2ccccc12` to `CC(C)(C)c1ccc(OCCn2cc(/C=C3/SC(=S)NC3=O)c3ccccc32)cc1`, the displacement falls from 68.9% to 15.2%.

Compared with `CCc1cc(C)cc(OCCn2cc(/C=C3/SC(=S)N(C)C3=O)c3ccccc32)c1`, `CCc1cc(C)cc(OCCn2cc(/C=C3/SC(=S)NC3=O)c3ccccc32)c1` is lower in displacement: 123% for the first, 78.8% for the second.

First: Cc1cccc(OCCn2cc(/C=C3/SC(=S)N(C)C3=O)c3ccccc32)c1
Second: COc1cccc(OCCn2cc(/C=C3/SC(=S)NC3=O)c3ccccc32)c1
The displacement of the first is higher: 15.1% for the first, -15.1% for the second.

Compared with `Cc1ccccc1OCCn1cc(C=C2C(=O)NC(=S)NC2=O)c2ccccc21`, `COc1cccc(OCCn2cc(C=C3C(=O)NC(=S)NC3=O)c3ccccc32)c1` is higher in displacement: 6.1% for the first, 36.6% for the second.

Going from `CCC(C)c1ccccc1OCCn1cc(/C=C2/SC(=S)NC2=O)c2ccccc21` (stereo not given) to `O=C1NC(=S)S/C1=C\c1cn(CCOc2ccccc2F)c2ccccc12`, the displacement falls from 128% to -62.3%.

First: CCc1cc(C)cc(OCCn2cc(C=C3C(=O)NC(=S)NC3=O)c3ccccc32)c1
Second: CCc1cc(C)cc(OCCOc2ccccc2/C=C2/SC(=S)N(C)C2=O)c1
The displacement of the first is higher: 14.7% for the first, 2.3% for the second.

First: O=C(c1ccc([N+](=O)[O-])cc1)N1CCN(CC2CC3C=CC2C3)CC1 (stereo not given)
Second: O=[N+]([O-])c1ccc(N2CCOCC2)cc1NC1CC1
The displacement of the first is lower: -6.8% for the first, 4% for the second.

Compared with `O=C(Nc1ccccc1F)c1ccc(CSc2ccc(Cl)cc2)cc1`, `Cc1ccc(-c2ccccc2)n1-c1ccc(Cl)c(C(=O)O)c1` is lower in displacement: 6% for the first, -41.6% for the second.

First: O=C(Nc1ccccc1I)C1CC(=O)N(c2ccc(Br)cc2)C1 (stereo not given)
Second: Cc1ccc(-c2ccccc2)n1-c1ccc(O)c(C(=O)O)c1
The displacement of the first is lower: -26% for the first, 20.4% for the second.

First: CC1(C)CC(NC(=S)Nc2cccc(Cl)c2)CC(C)(C)N1
Second: C=C(C)C1CC=C(C)/C(=N/NC(=O)c2cccc(C)c2)C1 (stereo not given)
The displacement of the first is lower: -3.3% for the first, 14.9% for the second.

Going from `O=S(=O)(c1ccc(Cl)cc1)n1cccc1` to `CC(=O)N(C)c1ccc(NC(=O)c2ccccc2[N+](=O)[O-])cc1`, the displacement falls from 6.8% to -4%.

Compared with `O=[N+]([O-])c1ccccc1C=Nc1cc2c(cc1Br)OCCO2`, `N#C/C(=C\c1cccc(F)c1)c1nc(-c2ccc([N+](=O)[O-])cc2)cs1` is higher in displacement: -4.8% for the first, 8.5% for the second.

Compared with `O=C(O)c1ccc(Cl)c(S(=O)(=O)N2CCCC2)c1`, `CCn1cc(C(=O)NN)c(=O)c2cc(F)c(N3CCCCC3)cc21` is higher in displacement: 5.8% for the first, 17.4% for the second.

First: CC(=O)c1c(C(=O)O)cccc1C(=O)O
Second: Cc1c(C(=O)O)cccc1-n1c(C)ccc1C
The displacement of the first is lower: 4.4% for the first, 85.4% for the second.

First: Cc1c(C(=O)O)cccc1-n1c(=O)c2cc3c(=O)n(-c4cccc(C(=O)O)c4C)c(=O)c3cc2c1=O
Second: Cc1ccc(-c2ccccc2)n1-c1ccccc1C(=O)O
The displacement of the first is lower: 14% for the first, 86.8% for the second.

Going from `COc1cc(C(=O)O)c(-n2c(C)ccc2C)cc1OC` to `COc1ccc(-c2csc(/C(C#N)=C/c3sccc3C)n2)cc1OC`, the displacement rises from 74.7% to 181%.

Going from `CCOC(=O)C1=C(c2ccccc2)N=c2s/c(=C\c3cccnc3)c(=O)n2C1c1cc(OC)ccc1OC` (stereo not given) to `COc1cc(/C=C2/SC(=S)N(C)C2=O)ccc1OCc1cccc2ccccc12`, the displacement rises from -3% to 6.6%.

Going from `CN1C(N)=NC(=O)C12COC(c1cccnc1)OC2` (stereo not given) to `C=CCn1c(C)nc2c(cnn2-c2ccccc2)c1=O`, the displacement falls from 7.8% to -0.7%.

Compared with `Clc1ccccc1COc1cccc(/C=N/Nc2nc(N3CCOCC3)nc(N3CCOCC3)n2)c1`, `COc1cc(/C=C2/SC(=S)N(Cc3ccccc3)C2=O)cc(Cl)c1OCc1ccccc1` is higher in displacement: 2.6% for the first, 12.4% for the second.

First: Cc1ccsc1/C=C(/C#N)c1nc(-c2ccc(-c3ccccc3)cc2)cs1
Second: Cc1ccsc1/C=C(/C#N)c1nc(-c2ccc(Br)cc2)cs1
The displacement of the first is lower: 3.1% for the first, 132% for the second.

Compared with `COc1cccc(-c2csc(/C(C#N)=C/c3sccc3C)n2)c1`, `Cc1ccsc1/C=C(\C#N)c1nc(-c2cccc(Br)c2)cs1` is higher in displacement: -8.9% for the first, 95.2% for the second.

Compared with `Cc1ccc(-c2csc(/C(C#N)=C/c3sccc3C)n2)cc1C`, `Cc1ccc(-c2csc(/C(C#N)=C/c3sccc3C)n2)c(C)c1` is higher in displacement: 11.7% for the first, 69.3% for the second.

First: COc1ccc(-c2csc(/C(C#N)=C\c3sccc3C)n2)cc1
Second: Cc1ccsc1/C=C(\C#N)c1nc(-c2cccc([N+](=O)[O-])c2)cs1
The displacement of the first is lower: 1.8% for the first, 147% for the second.

Going from `COc1ccc(-c2csc(/C(C#N)=C/c3ccc(C)o3)n2)cc1OC` to `CCOc1ccc(-c2csc(/C(C#N)=C/c3ccco3)n2)cc1`, the displacement rises from -31.7% to -6%.

Going from `N#C/C(=C\c1ccco1)c1nc(-c2ccccc2)cs1` to `N#C/C(=C/c1ccco1)c1nc(-c2cc3ccccc3oc2=O)cs1`, the displacement falls from 58.3% to -1.2%.

Compared with `CCC(=O)Nc1nc(C23CC4CC(CC(C4)C2)C3)c(C)s1`, `CC(C)CN1C(=O)c2ccc(C(=O)Nc3c[nH]c(=O)[nH]c3=O)cc2C1=O` is higher in displacement: -2.7% for the first, 7.8% for the second.

Compared with `Cc1csc(/C(C#N)=C/c2sccc2C)n1`, `Cc1ccc(-c2csc(/C(C#N)=C/c3ccsc3)n2)cc1` is higher in displacement: -12% for the first, -5.9% for the second.

First: CCc1ccc(/C=C(/C#N)c2nc(-c3ccc(Br)cc3)cs2)cc1
Second: N#C/C(=C\c1cccs1)c1nc(-c2ccc(Br)cc2)cs1
The displacement of the first is lower: -3.5% for the first, 5.9% for the second.

Going from `N#C/C(=C\c1ccccc1Cl)c1nc(-c2cccs2)cs1` to `N#C/C(=C\c1cccs1)c1nc(-c2ccc(Cl)cc2Cl)cs1`, the displacement rises from -9.2% to 129%.
